Data from PubChem BioAssay (NCI).
Compounds without any hit were thinned out: in the full panel of roughly 83,000, 20% have a hit.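 Interpretation: 100, growth as untreated; towards 0, rising growth inhibition; 0, no net growth; 0 to -100, cell death. Compounds scoring below 10 were considered active.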 A number with no mark means an inactive call. Active and inactive are the calls of the source.

Tests used:
Test in all cases: NCI-60 one-dose screen, 48 h (100 = growth as untreated, 0 = no growth, -100 = all killed)
Details in all cases: 10 µM unless noted
NCI-H23 lung = system: NCI-H23 lung
NCI-H226 lung = system: NCI-H226 lung
NCI-H322M lung = system: NCI-H322M lung
HOP-62 NSCLC = system: HOP-62 NSCLC
NCI-H460 lung = system: NCI-H460 lung
HOP-92 NSCLC = system: HOP-92 NSCLC
NCI-H522 lung = system: NCI-H522 lung
A549/ATCC NSCLC = system: A549/ATCC NSCLC
786-0 renal = system: 786-0 renal
COLO 205 colon = system: COLO 205 colon
DU-145 prostate = system: DU-145 prostate
K-562 leukemia = system: K-562 leukemia
MALME-3M melanoma = system: MALME-3M melanoma
MDA-MB-231 breast = system: MDA-MB-231 breast
RXF 393 renal = system: RXF 393 renal
SF-268 CNS = system: SF-268 CNS
SF-295 CNS = system: SF-295 CNS
SF-539 CNS = system: SF-539 CNS
UACC-257 melanoma = system: UACC-257 melanoma
M14 melanoma = system: M14 melanoma

Row | SMILES | growth (NCI-H23 lung) | growth (NCI-H226 lung) | growth (NCI-H322M lung) | growth (HOP-62 NSCLC) | growth (NCI-H460 lung) | growth (HOP-92 NSCLC) | growth (NCI-H522 lung) | growth (A549/ATCC NSCLC) | growth (786-0 renal) | growth (COLO 205 colon) | growth (DU-145 prostate) | growth (K-562 leukemia) | growth (MALME-3M melanoma) | growth (MDA-MB-231 breast) | growth (RXF 393 renal) | growth (SF-268 CNS) | growth (SF-295 CNS) | growth (SF-539 CNS) | growth (UACC-257 melanoma) | growth (M14 melanoma)
1 | Nc1ncnc2c1N=C(c1ccc3c(c1)OCO3)CC(c1ccc([N+](=O)[O-])cc1)N2 (stereo not given) | 74.7% | 83% | 90.5% | 66.9% | 96.2% | 41.9% | 95.3% | 58.7% | 51.8% | 97.6% | 96.8% | 96.5% | 108% | 55.9% | 50.4% | 86.2% | 296% | 86.8% | 77.8% | 92.2%
2 | O=C(Cn1c(=O)sc2nc3ccccc3nc21)Nc1ncc(Cc2cccc(Cl)c2Cl)s1 | 97.1% | 86.5% | 97.1% | 97.2% | 104% | 100% | 82.5% | 99.6% | 99.8% | 95.6% | 112% | 102% | 117% | 90.6% | 109% | 94.4% | 102% | 98.7% | 107% | 100%
3 | O=C1Nc2ccccc2/C1=C\c1nc(-c2ccccc2)n2ccccc12 | 85% | 91% | 92% | 92.9% | 94.4% | 121% | 77.7% | 92.7% | 99.4% | 110% | 86.4% | 77.2% | 119% | 60.6% | 78% | 93.9% | 97.6% | 101% | 124% | 79.8%
4 | CN(CCn1sc(=O)n(Cc2ccccc2)c1=O)Cc1ccc2c(Cl)cc(Cl)c(O)c2n1 | 50.1% | 61.9% | 41% | 25.2% | 19.8% | 36% | 80.9% | 32.6% | 37.6% | 93.7% | 51.6% | 13.7% | 63.7% | 46.4% | 53.7% | 46.1% | 30.5% | 47.1% | 78.5% | 49.4%
5 | N#Cc1nn(-c2cc(=O)[nH]c3ccc(Cl)cc23)c(N)c1C#N | 104% | 99.4% | 91.9% | 87.2% | 114% | -79.6% (active) | 87.1% | 98.3% | 93.4% | 100% | 118% | -43.9% (active) | 91.9% | 108% | 107% | 113% | 97.6% | 96% | 87% | 93.7%
6 | Cn1ccnc1C(=O)C(=O)Nc1ccc(CC(=O)Nc2ccccc2)cc1 | 104% | 96.4% | 102% | 107% | 102% | 103% | 99.5% | 108% | 104% | 109% | 104% | 111% | 101% | 109% | 102% | 96.7% | 106% | 99.4% | 110% | 104%
7 | OCCNCCCOc1ccc2ncnc(Nc3ccc(Oc4cccc(C(F)(F)F)c4)c(Cl)c3)c2c1 | 63.8% | 85.2% | 21.5% | 66.5% | -82.5% (active) | 40.5% | 30.8% | 23.8% | -4.05% (active) | -27.7% (active) | 16.3% | 1.39% (active) | 41.1% | -18% (active) | -49.3% (active) | 56% | 39.7% | -46.3% (active) | 54.9% | -60.3% (active)
8 | CCC(=C(c1ccc(OCCN2CCCC2)cc1)c1ccc(OCCN2CCCC2)cc1)c1ccc(Cl)cc1 | 77.1% | 105% | 20% | 60.2% | -86.9% (active) | 38.7% | 23.5% | -28% (active) | -94.2% (active) | -64.8% (active) | 26.4% | -21.2% (active) | -82.1% (active) | -70.9% (active) | 13.7% | 49.8% | -61.9% (active) | -88.4% (active) | -58% (active) | -75% (active)
9 | CCN1CCN(c2cc(C(=O)Nc3nc(-c4cc(OC)c(OC)c(OC)c4)cs3)cc(C(F)(F)F)c2)CC1 | 79.4% | 86.8% | 78% | 82.7% | 57.3% | 42.2% | 67.6% | 81.1% | 49.1% | 58.2% | 74.9% | 3.83% (active) | 69.3% | 47% | 69.3% | 65.1% | 83.2% | 75.6% | 88.6% | 42.1%
10 | N#Cc1cccc(F)c1 | 106% | 109% | 115% | 110% | 118% | 113% | 102% | 109% | 101% | 114% | 125% | 94.4% | 110% | 101% | 114% | 110% | 109% | 88.9% | 110% | 102%
11 | O=C1Nc2ccc(I)cc2C1=O | 89.7% | 92.8% | 107% | 84.4% | 107% | 104% | 93.4% | 88.7% | 109% | 88.9% | 106% | 107% | 110% | 93.5% | 91.4% | 110% | 99.1% | 100% | -28.4% (active) | 95.9%
12 | C[C@H](NC(=O)[C@@H](C)N)[C@H](Oc1ccc2c(cnn2-c2ccc(F)cc2)c1)c1ccc2c(c1)OCCO2 | 83.7% | 83.9% | 75.5% | 50.6% | 0.905% (active) | -4.6% (active) | 24.8% | 39.3% | 56.7% | -3.17% (active) | 55.4% | -3.32% (active) | -24.7% (active) | 42.5% | 62% | 42.5% | 77% | 74% | 63.9% | -69.6% (active)
13 | COP(=O)(OC)C(C)(C)CC(=O)CC(C#N)(C#N)C(C#N)C#N | 98.7% | 92.9% | 99.3% | 98.1% | 112% | 55.9% | 101% | 104% | 105% | 107% | 113% | 91.1% | 96.8% | 100% | 97.8% | 98% | 101% | 102% | 103% | 96.2%
14 | COC(=O)c1cc(-c2ccc(OC)cc2)[nH]c1N/N=C/c1c(Cl)cccc1Cl | 46.1% | 38.1% | 36.1% | -42.5% (active) | -9.38% (active) | 47.4% | 10.5% | 5.26% (active) | -14% (active) | -23.9% (active) | -26.2% (active) | 0.823% (active) | 24.7% | 7.56% (active) | -44.2% (active) | 13.8% | -28.2% (active) | -38.8% (active) | 14.2% | -59.3% (active)
15 | COc1ccc(-c2ccc3cnc4sc(-c5ccc(OC)cc5)nc4c3n2)cc1 | 91% | 85.7% | 86.7% | 97.8% | 102% | 100% | 87.4% | 93.1% | 106% | 104% | 107% | 96.6% | 111% | 89.6% | 107% | 95.4% | 100% | 91.5% | 106% | 115%
16 | CC1(C)c2[nH]c3ccccc3c2C[C@]2(C)[C@H]3CC=C4[C@@H]5C[C@@](C)(C(N)=O)CC[C@]5(C)CC[C@@]4(C)[C@]3(C)CC[C@@H]12 | 51.2% | 60.4% | 76.1% | 79.5% | 52.6% | 80.6% | 52.5% | 53.6% | 74.5% | 58.9% | 74% | 29.9% | 68% | 65.8% | 77.4% | 73.2% | 53.6% | 80.9% | 52.5% | 54.6%
